Data on 17 molecules can be found in PubChem BioAssay.

Assay [1] deals with Human papillomavirus type 1a protein E7 (residues 44-93). Nature of the assay: HPV1a E7 fragment binders on microarrays, primary screen, biochemical, small-molecule microarray, residues 44-93, 635 nm fluorescence (AID 1108).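 Also: E7 fragment applied at 1 µg/mL in TBST for 1 h at 4 C; score combines spot fluorescence with its signal to noise ratio.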 The following applies: small-molecule microarray binding, fluorescence 635 nm; higher = more signal.
Assay [2] in a line: modulators of HCV replicon luciferase signal, primary screen, HCV replication inhibitor project, Huh7 cells, luciferase reporter (AID 1109).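 Also: huh7 hepatoma cells harbouring a luciferase neomycin HCV replicon reporter; luciferase luminescence as measure of HCV replicon replication; test concentration not given here.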 The following applies: 48 h, higher = more signal.
The target in assay [3] is Left-right determination factor 2 (Homo sapiens) (UniProt O00292). Nature of the assay: LEFTY2 binders on small-molecule microarrays, primary screen, biochemical, small-molecule microarray, 635 nm fluorescence scan (AID 1110). The note with it: LEFTY2 binding, higher = more signal.
In assay [4] the target is Calmodulin-1 (Homo sapiens) (UniProt P0DP23). Nature of the assay: CALM1 binders on microarrays, EGTA buffer, profiling panel, biochemical, small-molecule microarray, Cy5-labelled CALM1 (AID 1111).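 Also: labelled calmodulin applied in Tris saline Tween buffer holding calcium plus EGTA and DTT.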 The following applies: Cy5-CALM1 binding fluorescence, higher = more signal.
For assay [5] the target is unchanged. The assay can be described thus: calcium-bound CALM1 binders on microarrays, profiling panel, artefact control for SMM control-protein annotation, biochemical, small-molecule microarray, Cy5-labelled CALM1, plus calcium (AID 1112).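 Also: score merges spot fluorescence with signal to noise from triplicate slides.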 The note with it: Cy5-CALM1 binding fluorescence, higher = more signal.
A short description of assay [6]: small-molecule microarray binders of probe aWnt5a, primary screen, biochemical, biotinylated probe, 635/667 nm fluorescence (AID 1113).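 Also: score merges 667 nm fluorescence intensity with signal-to-noise per printed feature.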 The following applies: higher = more signal.
Assay [7] can be described thus: small-molecule microarray binders of probe aShh, primary screen, biochemical, biotinylated probe, 635/667 nm fluorescence (AID 1114).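 Also: probe is biotin-labelled aShh protein from a stem cell growth factor screen; measures binding of labelled protein to compounds printed on the slide; score merges feature fluorescence at 667 nm with signal-to-noise.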 The note with it: higher = more signal.
Assay [8] can be described thus: small-molecule microarray binders of probe aNog, primary screen, biochemical, biotinylated probe, 635/667 nm fluorescence (AID 1115).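 Also: probe is biotinylated aNog protein used at 0.15 µg/mL for 1 h at 4 C; z-score combines 667 nm fluorescence of each spot with its signal to noise.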 The following applies: higher = more signal.
In assay [9] the target is Torsin-1A-interacting protein 1 (Homo sapiens) (UniProt Q5JTV8). The assay can be described thus: LAP1 binders from COS7 cell lysate, primary screen, small-molecule microarray, 635/667 nm fluorescence (AID 1116). The note with it: COS7-hLAP1 lysate binding, 635 nm fluorescence, higher = more signal.
Assay [10] concerns the target Alpha-bungarotoxin (Bungarus multicinctus) (UniProt P60615). The assay can be described thus: alpha-bungarotoxin binders on microarray, profiling panel, artefact control for SMM control protein annotation, biochemical, small-molecule microarray, Alexa647 label, 635/667 nm fluorescence (AID 1117). The note with it: alpha-BTX-A647 binding fluorescence, higher = more signal.

Sequence of Alpha-bungarotoxin (Bungarus multicinctus) (P60615 whole entry, looked up): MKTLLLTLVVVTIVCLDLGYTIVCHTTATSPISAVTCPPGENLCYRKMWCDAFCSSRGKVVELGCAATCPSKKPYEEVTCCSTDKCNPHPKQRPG
Sequence of Torsin-1A-interacting protein 1 (Homo sapiens) (Q5JTV8 whole entry, looked up): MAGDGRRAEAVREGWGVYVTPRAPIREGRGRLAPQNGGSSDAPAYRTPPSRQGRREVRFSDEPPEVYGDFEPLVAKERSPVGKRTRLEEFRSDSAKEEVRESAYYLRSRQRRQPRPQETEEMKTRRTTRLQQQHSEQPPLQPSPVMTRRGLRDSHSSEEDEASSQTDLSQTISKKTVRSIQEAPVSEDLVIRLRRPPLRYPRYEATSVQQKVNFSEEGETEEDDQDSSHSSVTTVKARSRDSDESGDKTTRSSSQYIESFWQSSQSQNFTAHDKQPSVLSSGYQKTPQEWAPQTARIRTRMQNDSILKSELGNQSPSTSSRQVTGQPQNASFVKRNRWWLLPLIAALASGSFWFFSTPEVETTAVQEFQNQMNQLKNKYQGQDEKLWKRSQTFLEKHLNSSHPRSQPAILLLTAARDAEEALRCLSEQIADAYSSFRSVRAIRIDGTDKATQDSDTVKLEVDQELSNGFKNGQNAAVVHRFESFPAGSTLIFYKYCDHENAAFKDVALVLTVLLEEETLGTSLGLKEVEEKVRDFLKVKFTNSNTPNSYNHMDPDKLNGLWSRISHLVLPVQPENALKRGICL
Sequence of Left-right determination factor 2 (Homo sapiens) (O00292 whole entry, looked up): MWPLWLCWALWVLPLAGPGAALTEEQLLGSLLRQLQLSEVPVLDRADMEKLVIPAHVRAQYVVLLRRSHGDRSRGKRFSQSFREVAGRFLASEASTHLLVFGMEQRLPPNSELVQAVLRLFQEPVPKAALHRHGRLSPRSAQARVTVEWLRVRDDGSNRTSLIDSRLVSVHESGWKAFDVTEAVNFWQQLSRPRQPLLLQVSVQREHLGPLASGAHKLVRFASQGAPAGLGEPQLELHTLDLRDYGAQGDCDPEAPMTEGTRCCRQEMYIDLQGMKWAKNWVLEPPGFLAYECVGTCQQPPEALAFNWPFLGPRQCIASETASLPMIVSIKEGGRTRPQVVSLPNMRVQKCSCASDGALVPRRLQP

In the case of `O=C(NCc1ccc(F)cc1)[C@H]1C[C@H]2C(=O)NCC(=O)N2[C@H]1c1ccc(O)cc1`, the composite z-score in assay [1] is 1.03; in assay [3], 0.887; in [4], -0.449; in assay [5], 0.0871; in assay [6], -0.0684; in assay [7], -0.0553. The composite z-score in [8] was -0.132; in assay [9] it was 0.605; in assay [10], -0.144. This molecule also displayed a z-score in [2] of -0.0497.
On to `COc1ccc(CCNC(=O)[C@@]2(Cc3ccccc3I)c3ccccc3C(=O)N(C3CCCCC3)[C@H]2c2ccc(CO)cc2)cc1`, for which the composite z-score in assay [1] was 1.3; in assay [3], -0.425; in [4] it was 0.902; in assay [5], 0.609; in assay [6] it was -0.0721; in assay [7], -0.0626. Moreover, the composite z-score is -0.158 in [8], 0.0805 in assay [9] and 0.678 in assay [10]. In assay [2], this molecule returned a z-score of -3.2.
As for `CCOC(=O)C1=C[C@@H](C(C)(C)C)N(S(=O)(=O)c2ccc(C)cc2)[C@H]1c1cccc2ccccc12`, the composite z-score was 1.28 in assay [1]; -0.49 in assay [3]; 1.07 in [4]; 0.423 in assay [5]; -0.0478 in [6]; -0.156 in assay [7]. The composite z-score was -0.145 in assay [8], -0.281 in assay [9] and 0.657 in assay [10]. In addition, in [2], the z-score is -2.28.
For `CN1C(=O)C2C=CC(C(O)c3cccn3C)N(Nc3ccc([N+](=O)[O-])cc3[N+](=O)[O-])C2C1=O` (stereo not given), the composite z-score in assay [1] was 0.0443; in assay [3] it was -0.135; in assay [4], 1.08; in assay [5], 0.212; in assay [6] it was 0.0357; in assay [7] it was 0.496. Also, the composite z-score in assay [8] is 0.31; in assay [9], -0.0083; in [10], 0.401. The z-score in [2] is -0.0091.
As for `Cc1ccccc1C(O)C1C=CC2C(=O)NC(=O)C2N1Nc1ccccn1` (stereo not given), the composite z-score in [1] was -0.439; in assay [3], 0.263; in [4] it was -0.285; in [5] it was -0.206; in assay [6], -0.221; in assay [7] it was -0.349. Moreover, the composite z-score was -0.0682 in assay [8], 0.692 in assay [9] and 0.173 in assay [10]. In assay [2], this molecule came in with a z-score of 0.331.
Consider `COc1ccc([Si](C)(C)[C@H]2[C@H](CC(=O)N3CCC[C@H]3CO)O[C@@]3(C(=O)N(Cc4ccc(N5CCOC5=O)cc4)c4ccccc43)[C@@H]2C)cc1`, for which the composite z-score in assay [1] was 1.37; in assay [3], 0.75; in [4] it was 0.655; in assay [5], 0.0967; in assay [6], 0.0194; in assay [7] it was -0.223. Also, the composite z-score is -0.172 in [8], 0.833 in assay [9] and 1.08 in assay [10]. Further, the z-score in [2] was -2.52.
In the case of `O=C1O[C@@H](c2ccccc2)[C@@H](c2ccccc2)N2[C@@H](c3ccc(OCCO)cc3)[C@]3(C(=O)Nc4ccc(C#CC5=CCCCC5)cc43)[C@@H](C(=O)NC[C@H](O)c3ccccc3)[C@H]12`, the composite z-score in [1] was 0.97; in assay [3] it was 0.665; in [4], 1.25; in [5], 0.7; in assay [6], -0.042; in assay [7] it was -0.398. The values for the composite z-score in [8], in assay [9] and in [10] were 1.74, 1.12 and 0.608, respectively. The same molecule gave a z-score in assay [2] of -2.54.
For the molecule `CCOC(=O)C=Cc1cccc(C)c1O`, the composite z-score in assay [1] is -0.377; in assay [3] it was 0.111; in assay [4], -0.122; in [5], -0.335; in assay [6], -0.1; in [7], -0.0769. The composite z-score was -0.288 in assay [8], 0.0897 in assay [9] and 0.11 in assay [10]. Besides, the z-score in [2] came out at 0.717.
`CCCCCC1=C2CNC(C)(C(=O)OC)C=C2C(C)C1=O` (stereo not given): the composite z-score in [1] was -0.696; in assay [3], -0.37; in [4], 0.764; in assay [5], 0.897; in assay [6] it was -0.0519; in assay [7], 0.265. Further, the values for the composite z-score in assay [8], in assay [9] and in assay [10] were 1.17, 0.137 and -0.0075, respectively. The z-score in assay [2] was -0.654.
On to `O=C1[C@H]2C=C(I)[C@H](C[C@@H]2OCCOCCO)[C@@]12CO2`, for which the composite z-score is 0.496 in assay [1]; 0.547 in assay [3]; -0.315 in [4]; -0.876 in [5]; -0.26 in assay [6]; -0.243 in assay [7]. For the same molecule, the composite z-score in assay [8] is 0.101; in assay [9], 0.269; in assay [10], -0.0432. In assay [2], the z-score was -2.21.
For the molecule `C=C(/C(=C/C[C@H](OC(=O)c1ccncc1)c1ccc(CO)o1)c1cnc2ccccc2c1)C(C)C`, the composite z-score in [1] was 1.38; in assay [3], 0.957; in assay [4] it was 0.544; in assay [5], -0.0351; in assay [6], 0.0474; in assay [7], -0.15. The composite z-score came to 0.181 in assay [8], 0.854 in [9] and 0.999 in [10]. This molecule yielded a z-score in [2] of -2.1.
On to `CC(C)(C)OC(=O)CC[C@@]1(C(=O)NCC(O)CO)N=C(c2ccc(OCCCO)cc2)O[C@@H]1c1ccccc1CN=[N+]=[N-]` (stereo not given in full), for which the composite z-score in [1] was 1.11; in [3], -0.222; in [4] it was 1.25; in [5] it was 0.311; in assay [6] it was -0.124; in [7] it was 0.108. In addition, the composite z-score in assay [8] is 0.72; in assay [9], 1.64; in assay [10] it was 0.833. This molecule also came in with a z-score in assay [2] of -0.75.
On to `CC(C)c1ccc(NN2C(C(O)c3ccc(C#N)cc3)C=CC3C(=O)N(c4ccccc4)C(=O)C32)cc1` (stereo not given), for which the composite z-score in assay [1] is 1.44; in assay [3] it was -0.109; in assay [4], 2.28; in assay [5], 1.01; in [6], -0.0405; in [7], 0.19. The results for the composite z-score in assay [8], in assay [9] and in assay [10] were 1.97, 1.35 and 1.85, respectively. This molecule also showed a z-score in assay [2] of -0.882.
In the case of `COCCOC(=O)N1C(=O)[C@@]2(c3cc(C#CCCO)ccc31)[C@H](c1ccc(OCCO)cc1)N1[C@H](c3ccccc3)[C@H](c3ccccc3)OC(=O)[C@H]1[C@@H]2C(=O)Nc1nc2ccccc2s1`, the composite z-score in assay [1] is 0.281; in assay [3], 0.95; in assay [4], 0.751; in assay [5], 0.682; in assay [6], -0.0977; in assay [7], 0.626. Moreover, the composite z-score stood at 0.0947 in assay [8], 1.08 in assay [9] and 1.96 in assay [10]. Moreover, the z-score in [2] was -1.13.
Take `[N-]=[N+]=Nc1ccccc1[C@@H]1OC(c2ccc(OCCCO)cc2)=N[C@]1(Cc1ccccc1)C(=O)N1CCCCC1`: the composite z-score in [1] came to 1.46; in assay [3], 0.0418; in assay [4], 1.43; in assay [5], 0.748; in assay [6], 0.0484; in assay [7], 0.337. The values for the composite z-score in assay [8], in [9] and in assay [10] were 1.37, 1.57 and 1.25, respectively. The same molecule showed a z-score in [2] of -2.57.
As for `CCCNC(=O)[C@@]1(Sc2ccc(C)cc2)CC(=O)N(C2Cc3ccccc3C2)[C@@H]1c1ccc(CO)cc1I`, the composite z-score is 1.08 in assay [1]; 0.698 in [3]; 0.183 in assay [4]; 0.497 in assay [5]; 0.0932 in [6]; -0.221 in assay [7]. Besides, the composite z-score in assay [8] turned out to be 1.17; in assay [9], 0.604; in [10], 0.161. Besides, the z-score in [2] was -1.65.
`COc1ccc(C(=O)Nc2ccc(CN3C(=O)[C@]4(O[C@H](CC(=O)N5Cc6ccccc6C[C@H]5CO)[C@@H]([Si](C)(C)c5ccc(OC)cc5)[C@@H]4C)c4ccccc43)cc2)cc1`: the composite z-score is 1.33 in assay [1]; 0.575 in [3]; 0.301 in assay [4]; -0.376 in assay [5]; -0.128 in assay [6]; -0.232 in assay [7]. Moreover, the composite z-score is -0.31 in assay [8], 0.795 in assay [9] and 1.31 in assay [10]. In assay [2], this molecule yielded a z-score of -3.58.
